Source: the supplement of paper PMC4466140

How the values were obtained:
Assay in all cases: SPOT peptide array binding signal intensity (averaged, normalized) (arbitrary units (background-subtracted, floor 0; scale differs between SH3 domains)); higher = stronger binding of the SH3 domain to the peptide
AgAbp1 = target: AgAbp1
Summary of the method: (§1)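 E. coli BL21(DE3) was used to express GST-fused SH3 domains from four yeast species, which were then purified on glutathione Sepharose. These were incubated at 10 μg/ml in TBS-based blocking buffer overnight at 4°C on cellulose membranes carrying synthetic 15-mer peptides, in which cysteines were replaced by serines. Binding signal is the replicate average of normalized, background-subtracted spot intensity, in arbitrary units that differ between domains.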

AgBbc1 = target: AgBbc1
Summary of the method: as §1

AgBem1-D1 = target: AgBem1-D1
Summary of the method: as §1

AgBzz1-D1 = target: AgBzz1-D1
Summary of the method: as §1

AgBzz1-D2 = target: AgBzz1-D2
Summary of the method: as §1

AgCyk3 = target: AgCyk3
Summary of the method: as §1

AgFus1 = target: AgFus1
Summary of the method: as §1

AgHof1 = target: AgHof1
Summary of the method: as §1

AgHse1 = target: AgHse1
Summary of the method: as §1

AgLsb1 = target: AgLsb1
Summary of the method: as §1

AgLsb4 = target: AgLsb4
Summary of the method: as §1

AgMyo5 = target: AgMyo5
Summary of the method: as §1

AgNbp2 = target: AgNbp2
Summary of the method: as §1

AgRvs167 = target: AgRvs167
Summary of the method: as §1

AgSho1 = target: AgSho1
Summary of the method: as §1

AgSla1-D1-D2 = target: AgSla1-D1-D2
Summary of the method: as §1

AgSla1-D3 = target: AgSla1-D3
Summary of the method: as §1

CaAbp1-D1 = target: CaAbp1-D1
Summary of the method: as §1

CaAbp1-D2 = target: CaAbp1-D2
Summary of the method: as §1

CaBbc1 = target: CaBbc1
Summary of the method: as §1

CaBem1-D1 = target: CaBem1-D1
Summary of the method: as §1

CaBzz1-D1 = target: CaBzz1-D1
Summary of the method: as §1

CaBzz1-D2 = target: CaBzz1-D2
Summary of the method: as §1

CaCyk3 = target: CaCyk3
Summary of the method: as §1

CaFus1 = target: CaFus1
Summary of the method: as §1

CaHof1 = target: CaHof1
Summary of the method: as §1

CaHse1 = target: CaHse1
Summary of the method: as §1

CaLsb1 = target: CaLsb1
Summary of the method: as §1

CaLsb4 = target: CaLsb4
Summary of the method: as §1

CaMyo5 = target: CaMyo5
Summary of the method: as §1

CaNbp2 = target: CaNbp2
Summary of the method: as §1

CaRvs167 = target: CaRvs167
Summary of the method: as §1

CaRvs167-3 = target: CaRvs167-3
Summary of the method: as §1

CaSho1 = target: CaSho1
Summary of the method: as §1

CaSla1-D1-D2 = target: CaSla1-D1-D2
Summary of the method: as §1

CaSla1-D3 = target: CaSla1-D3
Summary of the method: as §1

ScAbp1 = target: ScAbp1
Summary of the method: as §1

ScBbc1 = target: ScBbc1
Summary of the method: as §1

ScBem1-D1 = target: ScBem1-D1
Summary of the method: as §1

ScBzz1-D1 = target: ScBzz1-D1
Summary of the method: as §1

ScBzz1-D2 = target: ScBzz1-D2
Summary of the method: as §1

ScCyk3 = target: ScCyk3
Summary of the method: as §1

ScFus1 = target: ScFus1
Summary of the method: as §1

ScHof1 = target: ScHof1
Summary of the method: as §1

ScHse1 = target: ScHse1
Summary of the method: as §1

ScLsb1 = target: ScLsb1
Summary of the method: as §1

ScLsb2 = target: ScLsb2
Summary of the method: as §1

ScLsb3 = target: ScLsb3
Summary of the method: as §1

ScLsb4 = target: ScLsb4
Summary of the method: as §1

ScMyo3 = target: ScMyo3
Summary of the method: as §1

ScMyo5 = target: ScMyo5
Summary of the method: as §1

ScNbp2 = target: ScNbp2
Summary of the method: as §1

ScPex13 = target: ScPex13
Summary of the method: as §1

ScRvs167 = target: ScRvs167
Summary of the method: as §1

ScSho1 = target: ScSho1
Summary of the method: as §1

ScSla1-D1-D2 = target: ScSla1-D1-D2
Summary of the method: as §1

ScSla1-D3 = target: ScSla1-D3
Summary of the method: as §1

SpAbp1-D1 = target: SpAbp1-D1
Summary of the method: as §1

SpBbc1 = target: SpBbc1
Summary of the method: as §1

SpBzz1-D1 = target: SpBzz1-D1
Summary of the method: as §1

B1: unnamed (peptide)
chain: KNPRRQLQIPRQQPS
- SPOT peptide array binding signal intensity (AgAbp1): 242
- SPOT peptide array binding signal intensity (AgBbc1): 60.8
- SPOT peptide array binding signal intensity (AgBem1-D1): 73
- SPOT peptide array binding signal intensity (AgBzz1-D1): 77
- SPOT peptide array binding signal intensity (AgBzz1-D2): 44
- SPOT peptide array binding signal intensity (AgCyk3): ≤ 0
- SPOT peptide array binding signal intensity (AgFus1): 9.5
- SPOT peptide array binding signal intensity (AgHof1): 55.8
- SPOT peptide array binding signal intensity (AgHse1): 142
- SPOT peptide array binding signal intensity (AgLsb1): 100
- SPOT peptide array binding signal intensity (AgLsb4): 25
- SPOT peptide array binding signal intensity (AgMyo5): 7
- SPOT peptide array binding signal intensity (AgNbp2): 16.5
- SPOT peptide array binding signal intensity (AgRvs167): 2.67
- SPOT peptide array binding signal intensity (AgSho1): ≤ 0
- SPOT peptide array binding signal intensity (AgSla1-D1-D2): 44
- SPOT peptide array binding signal intensity (AgSla1-D3): 2.5
- SPOT peptide array binding signal intensity (CaAbp1-D1): 728
- SPOT peptide array binding signal intensity (CaAbp1-D2): 464
- SPOT peptide array binding signal intensity (CaBbc1): 218
- SPOT peptide array binding signal intensity (CaBem1-D1): 73
- SPOT peptide array binding signal intensity (CaBzz1-D1): 84
- SPOT peptide array binding signal intensity (CaBzz1-D2): 42
- SPOT peptide array binding signal intensity (CaCyk3): 7
- SPOT peptide array binding signal intensity (CaFus1): 208
- SPOT peptide array binding signal intensity (CaHof1): ≤ 0
- SPOT peptide array binding signal intensity (CaHse1): 1
- SPOT peptide array binding signal intensity (CaLsb1): 0.5
- SPOT peptide array binding signal intensity (CaLsb4): 51.5
- SPOT peptide array binding signal intensity (CaMyo5): 5
- SPOT peptide array binding signal intensity (CaNbp2): 333
- SPOT peptide array binding signal intensity (CaRvs167): 12
- SPOT peptide array binding signal intensity (CaRvs167-3): 11.8
- SPOT peptide array binding signal intensity (CaSho1): 47.5
- SPOT peptide array binding signal intensity (CaSla1-D1-D2): 148
- SPOT peptide array binding signal intensity (CaSla1-D3): 1.25
- SPOT peptide array binding signal intensity (ScAbp1): 146
- SPOT peptide array binding signal intensity (ScBbc1): 7.25
- SPOT peptide array binding signal intensity (ScBem1-D1): 29
- SPOT peptide array binding signal intensity (ScBzz1-D1): 47.5
- SPOT peptide array binding signal intensity (ScBzz1-D2): 8
- SPOT peptide array binding signal intensity (ScCyk3): 15
- SPOT peptide array binding signal intensity (ScFus1): 98
- SPOT peptide array binding signal intensity (ScHof1): 0.75
- SPOT peptide array binding signal intensity (ScHse1): 527
- SPOT peptide array binding signal intensity (ScLsb1): 162
- SPOT peptide array binding signal intensity (ScLsb2): 2
- SPOT peptide array binding signal intensity (ScLsb3): 132
- SPOT peptide array binding signal intensity (ScLsb4): 12
- SPOT peptide array binding signal intensity (ScMyo3): 2
- SPOT peptide array binding signal intensity (ScMyo5): 1
- SPOT peptide array binding signal intensity (ScNbp2): 173
- SPOT peptide array binding signal intensity (ScPex13): ≤ 0
- SPOT peptide array binding signal intensity (ScRvs167): 13.5
- SPOT peptide array binding signal intensity (ScSho1): 95
- SPOT peptide array binding signal intensity (ScSla1-D1-D2): 442
- SPOT peptide array binding signal intensity (ScSla1-D3): 21
- SPOT peptide array binding signal intensity (SpAbp1-D1): 306
- SPOT peptide array binding signal intensity (SpBbc1): 1
- SPOT peptide array binding signal intensity (SpBzz1-D1): 240
